Values joined by “and” are separate entries in the source; they are usually repeats but may differ in a detail not shown here. Identical values can stand only once. Where a structure was tested more than once in an assay, its records may differ in their call. Active and inactive are the calls of the source. The calls were made as follows: active = hit-call score of the fitted dose curve at least 0.9, where 1 is the maximum; inactive = score below 0.9.
How the values were obtained:
[1] = read-out: Monocyte Chemoattractant Protein-1 (MCP1), CCL2 (gene 6347); assay: BSK_4H_MCP1: BioMAP Diversity Plus: 4H Assay for Monocyte Chemoattractant Protein-1 (MCP1) Biomarker Activity (AID 2283018); details: primary human endothelial cells (HUVEC); actives raise or lower the signal
Outline: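 ELISA of MCP-1 (CCL2) 24 h after chemical dosing of HUVEC in the BioMAP 4H system. Gain or loss versus DMSO fitted; parallel SRB staining (560 nm) tracked overt cytotoxicity.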

[2] = read-out: Interleukin-8 (IL8), CXCL8 (gene 3576); assay: BSK_3C_IL8: BioMAP Diversity Plus: 3C Assay for Interleukin-8 (IL8) Biomarker Activity (AID 2283020); details: primary human endothelial cells (HUVEC); actives raise or lower the signal
Outline: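 IL-8 was measured by ELISA in HUVEC cultures 24 h after chemical dosing, with gain or loss of signal fitted relative to DMSO. Parallel SRB total-protein staining tracked overt cytotoxicity.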

[3] = BSK_3C_SRB: Viability Assessment in the BioMAP Diversity Plus: 3C Assay (AID 2283023); details: primary human endothelial cells (HUVEC);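 also: fitted both ways against DMSO so a hit may be signal rise or drop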
Outline: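 Cells were dosed with chemical, cultured 24 h, fixed with 10% TCA, stained with 0.1% SRB and read at 560 nm. Human umbilical vein endothelium was used; DMSO served as negative control and baseline.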

[4] = read-out: Pselectin, SELP (gene 6403); assay: BSK_4H_Pselectin: BioMAP Diversity Plus: 4H Assay for Pselectin Biomarker Activity (AID 2283026); details: primary human endothelial cells (HUVEC); actives raise or lower the signal
Outline: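 ELISA of surface P-selectin on HUVEC, 24 h after dosing, with parallel SRB staining (0.1% after 10% TCA fixation, 560 nm) for overt cytotoxicity. Activity fitted in both directions relative to DMSO.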

[5] = BSK_4H_SRB: Viability Assessment in the BioMAP Diversity Plus: 4H Assay (AID 2283027); details: primary human endothelial cells (HUVEC);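 also: cells exposed to compound for 24 h before staining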;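 as to AC50: curves fitted both ways versus DMSO so AC50 may be loss or gain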
Outline: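 Cytotoxicity read-out in primary human endothelial cells: after 24 h compound exposure, cells were TCA-fixed (10%), stained with 0.1% SRB and absorbance taken at 560 nm. Values fitted in both directions relative to DMSO.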

[6] = read-out: Urokinase-type plasminogen activator receptor (uPAR), PLAUR (gene 5329); assay: BSK_4H_uPAR: BioMAP Diversity Plus: 4H Assay for Urokinase-type plasminogen activator receptor (uPAR) Biomarker Activity (AID 2283030); details: primary human endothelial cells (HUVEC); actives raise or lower the signal
Outline: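 Chemicals are dosed onto human vascular endothelial primary cells (umbilical vein). After 24 h, uPAR is read by ELISA. Gain or loss of signal is fitted relative to DMSO.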

[7] = read-out: Monokine induced gamma interferon (MIG), CXCL9 (gene 4283); assay: BSK_BE3C_MIG: BioMAP Diversity Plus: BE3C Assay for Monokine induced gamma interferon (MIG) Biomarker Activity (AID 2283035); details: primary human bronchial epithelial cells; actives raise or lower the signal
Outline: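 ELISA quantified MIG after 24 h exposure of primary bronchial epithelial cultures, analysed in both directions relative to DMSO. Cytotoxicity tracked in parallel cultures by sulforhodamine B staining.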

[8] = read-out: Plasminogen activator inhibitor-1 (PAI1), SERPINE1 (gene 5054); assay: BSK_BE3C_PAI1: BioMAP Diversity Plus: BE3C Assay for Plasminogen activator inhibitor-1 (PAI1) Biomarker Activity (AID 2283037); details: primary human bronchial epithelial cells; actives raise or lower the signal
Outline: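 PAI-1 was measured by ELISA in human primary bronchial epithelial cultures 24 h after chemical dosing, with cytotoxicity checked by SRB total-protein staining in parallel cultures. Activity was fitted in both directions relative to DMSO.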

[9] = read-out: Macrophage colony-stimulating factor (MCSF), CSF1 (gene 1435); assay: BSK_CASM3C_MCSF: BioMAP Diversity Plus: CASM3C Assay for Macrophage colony-stimulating factor (MCSF) Biomarker Activity (AID 2283044); details: primary human coronary artery smooth muscle cells; actives raise or lower the signal;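 also: M-CSF protein amount quantified by ELISA after 24 h exposure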
[10] = read-out: Low-density lipoprotein receptor (LDLR), LDLR (gene 3949); assay: BSK_CASM3C_LDLR: BioMAP Diversity Plus: CASM3C Assay for Low-density lipoprotein receptor (LDLR) Biomarker Activity (AID 2283045); details: primary human coronary artery smooth muscle cells; actives raise or lower the signal;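 also: LDLR protein level on the cell surface quantified by ELISA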
[11] = read-out: serum amyloid A (SAA), SAA1 (gene 6288); assay: BSK_CASM3C_SAA: BioMAP Diversity Plus: CASM3C Assay for serum amyloid A (SAA) Biomarker Activity (AID 2283049); details: primary human coronary artery smooth muscle cells; actives raise or lower the signal;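 also: SAA protein level quantified by ELISA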
[12] = BSK_CASM3C_SRB: Viability Assessment in the BioMAP Diversity Plus: CASM3C Assay (AID 2283050); details: primary human coronary artery smooth muscle cells
[13] = read-out: Thrombomodulin, THBD (gene 7056); assay: BSK_CASM3C_Thrombomodulin: BioMAP Diversity Plus: CASM3C Assay for Thrombomodulin Biomarker Activity (AID 2283051); details: primary human coronary artery smooth muscle cells; actives raise or lower the signal;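 also: thrombomodulin protein level measured by ELISA 24 h after dosing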
[14] = read-out: Collagen III, COL3A1 (gene 1281); assay: BSK_hDFCGF_CollagenIII: BioMAP Diversity Plus: hDFCGF Assay for Collagen III Biomarker Activity (AID 2283056); details: primary human foreskin fibroblasts; actives raise or lower the signal
Outline: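 Cells: human foreskin fibroblasts, primary. Dosing followed by 24 h incubation, then ELISA for collagen III. Both increases and decreases scored relative to DMSO.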

[15] = read-out: Macrophage colony-stimulating factor (MCSF), CSF1 (gene 1435); assay: BSK_hDFCGF_MCSF: BioMAP Diversity Plus: hDFCGF Assay for Macrophage colony-stimulating factor (MCSF) Biomarker Activity (AID 2283060); details: primary human foreskin fibroblasts; actives raise or lower the signal
Outline: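 M-CSF levels, determined by ELISA, are taken at 24 h after dosing human skin fibroblasts. Responses in either direction are fitted with DMSO serving as the baseline.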

[16] = read-out: Interleukin-1 alpha (IL1a), IL1A (gene 3552); assay: BSK_KF3CT_IL1a: BioMAP Diversity Plus: KF3CT Assay for Interleukin-1 alpha (IL1a) Biomarker Activity (AID 2283070); details: primary human keratinocytes with fibroblasts; actives raise or lower the signal
Outline: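 IL-1a was detected by ELISA 24 h after chemical treatment of a co-culture of human skin keratinocytes and foreskin fibroblasts. Gain or loss of signal was fitted against the DMSO baseline.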

[17] = read-out: C-C motif chemokine 2 (Homo sapiens) (UniProt P13500); assay: BSK_KF3CT_MCP1: BioMAP Diversity Plus: KF3CT Assay for Monocyte Chemoattractant Protein 1 (MCP1/CCL2) Biomarker Activity (AID 2283073); details: primary human keratinocytes with fibroblasts; actives raise or lower the signal
Outline: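 Keratinocytes and foreskin fibroblasts were co-cultured, dosed with chemical, and sampled 24 h later. MCP-1 was quantified by ELISA, and the endpoint was analyzed with bidirectional fitting using DMSO as negative control.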

[18] = read-out: Matrix Metallopeptidase 9 (MMP9), MMP9 (gene 4318); assay: BSK_KF3CT_MMP9: BioMAP Diversity Plus: KF3CT Assay for Matrix Metallopeptidase 9 (MMP9) Biomarker Activity (AID 2283074); details: primary human keratinocytes with fibroblasts; actives raise or lower the signal;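 as to AC50: MMP9 protein level quantified by ELISA in the co-culture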
Outline: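 MMP-9 quantified by ELISA after 24 h chemical treatment of primary human skin keratinocyte/fibroblast co-cultures; gain or loss fitted against DMSO, with parallel SRB staining (0.1% SRB, 560 nm) for overt cytotoxicity.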

[19] = read-out: E-selectin (Homo sapiens) (UniProt P16581); assay: BSK_LPS_Eselectin: BioMAP Diversity Plus: LPS Assay for Eselectin Biomarker Activity (AID 2283077); details: primary human HUVEC with PBMC; actives raise or lower the signal
Outline: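 Signal of E-selectin, detected by ELISA, served as the endpoint; cells were umbilical vein endothelium with PBMC, read 24 h after treatment. DMSO defined baseline, and both increases and decreases were fitted.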

[20] = read-out: Interleukin-8 (IL8), CXCL8 (gene 3576); assay: BSK_LPS_IL8: BioMAP Diversity Plus: LPS Assay for Interleukin-8 (IL8) Biomarker Activity (AID 2283078); details: primary human HUVEC with PBMC; actives raise or lower the signal
Outline: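 Endothelial cells and PBMC from human donors are co-cultured, treated with chemicals and LPS, then assayed for IL-8 by ELISA after 24 h. Parallel SRB staining (0.1% SRB after 10% TCA fixation, 560 nm) flags cytotoxicity.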

Measured: AC50

Sequence of E-selectin (Homo sapiens) (P16581 whole entry, looked up): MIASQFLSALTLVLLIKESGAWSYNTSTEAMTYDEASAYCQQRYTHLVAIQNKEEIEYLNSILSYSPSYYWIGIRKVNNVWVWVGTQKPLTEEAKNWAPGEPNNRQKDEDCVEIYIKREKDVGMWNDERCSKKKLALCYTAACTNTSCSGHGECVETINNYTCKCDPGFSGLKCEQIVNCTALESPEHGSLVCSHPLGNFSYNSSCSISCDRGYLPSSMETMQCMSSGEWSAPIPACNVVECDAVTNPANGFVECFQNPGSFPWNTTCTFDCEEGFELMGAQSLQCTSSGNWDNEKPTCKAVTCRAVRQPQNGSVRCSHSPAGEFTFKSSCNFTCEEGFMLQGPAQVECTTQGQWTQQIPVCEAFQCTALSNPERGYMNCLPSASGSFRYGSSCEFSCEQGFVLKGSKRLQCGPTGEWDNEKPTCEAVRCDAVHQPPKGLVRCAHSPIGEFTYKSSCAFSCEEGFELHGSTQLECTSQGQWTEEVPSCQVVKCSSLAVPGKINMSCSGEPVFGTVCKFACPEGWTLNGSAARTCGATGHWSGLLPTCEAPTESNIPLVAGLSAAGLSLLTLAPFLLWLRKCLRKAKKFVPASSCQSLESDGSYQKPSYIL

O=c1c2ccccc2c(=O)c2c1cc(Cl)c1[nH]c3c([nH]c12)c(Cl)cc1c(=O)c2ccccc2c(=O)c13
active: [13] 6 µM | [15] 20 µM
inactive: all other assays above

CCCOC(=O)c1ccccc1C(=O)OCCC
inactive: all assays above

O=P1(NCCCl)OCCCN1CCCl (stereo not drawn)
inactive: all assays above

O=c1[nH]c(Cl)c(Cl)cc1Cl
inactive: all assays above

COC(C)(C)CCC[C@H](C)C/C=C/C(C)=C/C(=O)OC(C)C
inactive: [2] | [7] | [8] | [11] | [12] | [17]
active: [1] 29.8 µM | [3] 31.1 µM | [4] 25.6 µM | [5] 32.4 µM | [6] 32.6 µM | [9] 13.7 µM | [10] 10.2 µM | [13] 14.3 µM | [14] 16.6 µM | [15] 22.7 µM | [16] 24.1 µM | [18] 29 µM | [19] 35.3 µM | [20] 33.5 µM

Cc1ccc(OP(=O)(Oc2ccc(C)cc2)Oc2ccc(C)cc2)cc1 (tested in a mixture with another compound)
active: [1] 2.31 µM | [3] 9.68 µM | [14] 12.9 µM | [15] 20 µM | [18] 13.6 µM | [20] 11.8 µM
inactive: all other assays above

O=C(O)CCCc1ccc(N(CCCl)CCCl)cc1
inactive: [1] | [2] | [6] | [7] | [8] | [10] | [11] | [13] | [14] | [15] | [16] | [17] | [18] | [19] | [20]
active: [3] 20 µM | [4] 13.6 µM and 20 µM | [5] 20 µM | [6] 0.687 µM | [7] 28.9 µM | [8] 3.97 µM | [9] 17 µM and 15.7 µM | [10] 20 µM | [11] 20 µM | [12] 24.8 µM and 20 µM | [13] 5.06 µM | [14] 20 µM | [15] 16.6 µM | [16] 12.3 µM | [17] 30 µM | [18] 20 µM | [19] 20 µM | [20] 25.4 µM

CNC(=O)Oc1cc(C)c(SC)c(C)c1
active: [3] 20 µM | [9] 13.3 µM | [10] 7.52 µM | [12] 10.1 µM
inactive: all other assays above

O=[N+]([O-])O
inactive: all assays above

CC(C)CCCCCCCOP(=O)(Oc1ccccc1)Oc1ccccc1
active: [1] 4.92 µM | [2] 20 µM | [3] 9.85 µM | [4] 15.1 µM | [5] 20 µM | [6] 29.1 µM | [8] 3.97 µM | [9] 0.173 µM | [10] 6.45 µM | [12] 20 µM | [14] 5.29 µM | [15] 8.47 µM | [16] 11.3 µM | [17] 31.4 µM | [18] 11.2 µM | [19] 23 µM
inactive: [7] | [11] | [13] | [20]

CC(=O)/C=C/c1ccccc1
active: [19] 31.1 µM | [20] 20 µM
inactive: all other assays above
